Screens deposited in PubChem by Center for Chemical Genomics, University of Michigan.
TAR Tat displ – HIV-1 TAR-Tat binding disruption | hit rate 0.6% among 100,000 | HIV-1 TAR RNA, Tat peptide displacement FRET; stronger effect = higher value | z-score (no concentration beside the values); active means z-score of 3 or more in at least 2 runs
CDC25B CDK2 inh – human CDC25B-CDK2/CyclinA binding inhibition; P30305+P24941; HTRF CDC25B-CDK2/CyclinA binding, anti-His/anti-Flag; stronger effect = higher value; z-score (test concentration not listed); hit rate 0.72% among 94,000; AID 1259370; in the data active means z-score above about 3.2
Starred values were filed as active, the others as inactive. Shown are actives, neighbours in structure and some others; about 0.9% of the full set was active somewhere.

For COCCNC(=O)Nc1ccc2nc3c4ccccc4c4ccccc4c3nc2c1 the results were CDC25B CDK2 inh 20.4*.
For CC1O[C@@H](Oc2c(-c3ccc(O)c(O)c3)oc3cc(O)cc(O)c3c2=O)[C@H](O)[C@H](O)[C@H]1O (some centres undefined) the results were TAR Tat displ 2.79.
For CC1CCC(NC(=O)C2(C)Cn3c(cc4occc43)C(=O)N2C2CCC(C)CC2)CC1 (centres undefined) the results were TAR Tat displ 5.38*.
O=C(Nc1nncs1)c1ccc(-n2nnnc2SCc2ccc(Cl)cc2)cc1 was read as TAR Tat displ 2.4.
For O=C(CSc1nc2ccc(NC(=O)c3ccco3)cc2s1)Nc1nccs1 the results were TAR Tat displ 0.7 and CDC25B CDK2 inh 0.57.
Cc1c(C(=O)O)sc2ncnc(NC3CCCCC3)c12 was read as TAR Tat displ 5.98*.
`C=CCn1c(=O)sc2cc(NC(=O)c3sccc3C)ccc21` gave TAR Tat displ 1.17.
For NC(=O)CSc1nc2ccc(NC(=O)c3ccco3)cc2s1 the results were TAR Tat displ 1.76 and CDC25B CDK2 inh 12.2*.
CCc1cc2c3c([nH]c2cc1S(=O)(=O)Nc1ccc(F)cc1F)CCCC3=O was read as TAR Tat displ 0.42.
`O=C(NC1CCSC1=O)c1cccc(C(=O)NC2CCSC2=O)c1` (centres undefined) gave TAR Tat displ 26.1* and CDC25B CDK2 inh -0.45.
For CC(=O)Nc1ccc2c(c1)nc1n2CCN(C(C)C)C1 the results were TAR Tat displ -7.6 and CDC25B CDK2 inh -0.16.
`COc1ccc(OCC(O)Cn2c(N3CCN(C)CC3)nc3c2c(=O)n(C)c(=O)n3C)cc1` (centres undefined) gave CDC25B CDK2 inh -4.35.
Screening CCOc1ccc(N2CSC3=C(C#N)C(c4cccs4)CC(=O)N3C2)cc1 (centres undefined) returned TAR Tat displ -1.66 and CDC25B CDK2 inh 4.05*.
`CCCc1nc2nc(C)cc(Cl)n2n1` gave TAR Tat displ 0.57 and CDC25B CDK2 inh 1.01.
`CCC(C(=O)NCCCOC(C)C)N1C(=O)CCn2nc(C)cc21` (centres undefined) gave TAR Tat displ 0.21.
For O=C(CSc1nccc(C(F)(F)F)n1)c1ccc(Br)cc1 the results were CDC25B CDK2 inh 0.27.
`CN(C)[C@@H]1C(=O)C(C(=O)NCN2CCCC2)=C(O)[C@@]2(O)C(=O)C3=C(O)c4c(O)cccc4[C@@](C)(O)C3CC12` (some centres undefined) gave TAR Tat displ 14.1*.
Screening CC(=O)Oc1cccc(O)c1 returned TAR Tat displ 1.26.
`O=c1cc(-c2ccc(O)cc2)oc2cc(O)cc(O)c12` gave TAR Tat displ 3.36 and CDC25B CDK2 inh 0.12.
Screening O=C(NCCN1CCOCC1)c1nnc(Cc2ccc3c(c2)OCO3)o1 returned TAR Tat displ -0.21 and CDC25B CDK2 inh -0.47.
Screening CN1CCc2nc3sc(C(=O)c4ccc(Cl)cc4)c(N)c3cc2C1 returned TAR Tat displ -6.55 and CDC25B CDK2 inh 19.1*.
Screening Cc1cc(S(=O)(=O)Nc2ccc3c(c2)N(S(=O)(=O)c2ccc(F)cc2)CCC3)ccc1F returned TAR Tat displ 0.2.
CCN1/C(=C/C2=CC(=O)CC(C)(C)C2)Sc2ccccc21 was read as TAR Tat displ -15.3 and CDC25B CDK2 inh -2.11.
`COCCNc1c(-c2ccc(C)c(C)c2)c(=O)c1=O` gave TAR Tat displ 1.36.
Screening COc1ccc2nc3oc(C(=O)Nc4ccc(F)c(Cl)c4)cc3cc2c1 returned CDC25B CDK2 inh -0.53.
`CC(C)Cn1cc(NC(=O)N(Cc2ccccc2)C(C)C)c2ccccc2c1=O` gave TAR Tat displ 6.6*.
`Cc1oc(-c2ccc(F)cc2)cc1-c1nn2c(-c3ccoc3C)nnc2s1` gave TAR Tat displ 17.9* and CDC25B CDK2 inh 1.81.
Screening Cn1cnc2cc(NCc3ccco3)ccc21 returned TAR Tat displ 0.29 and CDC25B CDK2 inh 16.8*.
COCCn1cnc2c(oc3nc4c(cc32)COC(C)(C)C4)c1=O was read as TAR Tat displ 0.71.
CC1=NN(c2nc(-c3ccc(Br)cc3)cs2)C(=O)/C1=C\c1ccc2c(c1)OCO2 was read as CDC25B CDK2 inh 20.9*.
Cc1ccc(NC(=O)Nc2c[nH]c(=O)[nH]c2=O)c(C)c1 was read as TAR Tat displ 1.81.
For O=C(Nc1ccc2c(c1)OCO2)c1cc(-c2ccncc2)n[nH]1 the results were TAR Tat displ 4.68.
For CCc1cc2c(N3CCC(C(N)=O)(N4CCCCC4)CC3)ncnc2s1 the results were TAR Tat displ 1.3.
Screening CCCn1c(=O)oc2cc(NS(=O)(=O)c3ccc4oc(C(=O)OCC)c(C)c4c3)ccc21 returned TAR Tat displ 0.76.
For O=C(Cn1ncn2c(cc3ccccc32)c1=O)NCc1ccc2c(c1)OCO2 the results were TAR Tat displ -1.21 and CDC25B CDK2 inh -1.14.
Screening O=C1c2cccnc2C(=O)N1Cc1ccc(F)cc1S(=O)(=O)Nc1ccc(F)cc1Cl returned TAR Tat displ -1.52.
CN1CCN(NC(=O)NC23CC4CC(CC(C4)C2)C3)CC1 was read as CDC25B CDK2 inh -2.66.
O=C1c2ccccc2-c2onc3c(N4CCN(C5CCCCC5)CC4)cc(NCCO)c1c23 was read as TAR Tat displ 0.42 and CDC25B CDK2 inh -2.27.
O=C1CC(CSc2nccc(-c3cccnc3)n2)=NN1c1ccc(Cl)cc1 was read as CDC25B CDK2 inh -0.37.
`COc1ccc(-c2coc3cc(OCc4ccc(Br)cc4)cc(O)c3c2=O)cc1OC` gave TAR Tat displ -0.9 and CDC25B CDK2 inh -0.86.
For O=C1C(=O)N(Cc2cccnc2)C(c2ccccc2)/C1=C(\O)c1ccc(F)cc1 (centres undefined) the results were TAR Tat displ 0.44 and CDC25B CDK2 inh -0.78.
Cc1ccc(-c2nc(SCC(=O)Nc3ccc(C)c(C)c3)n3[nH]c(=O)cc3n2)cc1 was read as TAR Tat displ 19.1*.
CC(C)(C)n1cnc2cc(NCc3ccco3)ccc21 was read as TAR Tat displ 1.44 and CDC25B CDK2 inh 0.72.
O=C(CSc1nnc(-c2ccncc2)n1Cc1ccccc1)N1CCCc2ccccc21 was read as CDC25B CDK2 inh 0.93.
For COC(=O)c1c(NC(=O)c2snnc2C)sc2c1CCC2 the results were TAR Tat displ 0.62 and CDC25B CDK2 inh -2.02.
